# Experimental data: the antibiotic and cytotoxicity screens of Wong et al. (2023)
# The campaign covered roughly 39,000 compounds. About 3,300 (8.5%) were called active. Only a selection was taken, and actives are over-represented in it overall.
# Test system: HepG2
# Test: cytotoxicity call (relative viability < 0.9)
# Settings: 10 µM
row,Structure (SMILES),cytotoxicity call
1,CNC(=O)c1ccc2c(c1)OCO2,inactive
2,C[C@H](CO)N1C[C@H](C)[C@@H](CN(C)C(=O)Nc2ccccc2)Oc2ccc(NC(=O)C3CC3)cc2CC1=O,inactive
3,C[C@H](CO)N1C[C@H](C)[C@@H](CN(C)S(=O)(=O)c2ccc(Cl)cc2)OCc2ccccc2-c2c(n(C)c3ccccc23)C1=O,inactive
4,C[C@H]1CN([C@@H](C)CO)C(=O)Cc2cc(NC(=O)Nc3ccc4c(c3)OCO4)ccc2O[C@@H]1CN(C)C(=O)Nc1ccc(C(F)(F)F)cc1,inactive
5,C[C@@H]1CCCCO[C@@H](CN(C)S(=O)(=O)c2cccs2)[C@H](C)CN([C@@H](C)CO)C(=O)c2cc(NC(=O)Nc3cccc4ccccc34)ccc2O1,inactive
6,COc1nc(=NC(=O)NS(=O)(=O)Nc2cccc3cccnc23)nc(OC)[nH]1,active
7,COc1ccc(S(=O)(=O)N(C)C[C@@H]2Oc3ccc(N(C)C)cc3C(=O)N([C@H](C)CO)C[C@H]2C)cc1,inactive
8,C[C@H](CO)N1C[C@H](C)[C@@H](CN(C)Cc2ccc(C(=O)Nc3ccccc3N)cc2)Oc2c(NC(=O)Nc3ccc(C(F)(F)F)cc3)cccc2C1=O,inactive
9,CCCN(C)C[C@H]1OCCCC[C@H](C)Oc2ccc(NS(=O)(=O)c3ccc(Cl)cc3)cc2C(=O)N([C@@H](C)CO)C[C@H]1C,inactive
10,Cc1ccc(S(=O)(=O)Nc2ccc3c(c2)CC(=O)N([C@@H](C)CO)C[C@@H](C)[C@H](CN(C)Cc2ccc(-c4ccccc4)cc2)O3)cc1,inactive
11,C[C@@H]1CCCCO[C@@H](CN(C)S(=O)(=O)c2ccc(Cl)cc2)[C@@H](C)CN([C@@H](C)CO)C(=O)c2cc(NC(=O)Cc3ccccc3)ccc2O1,inactive
12,C[C@@H]1CN([C@H](C)CO)C(=O)c2cc(NC(=O)Nc3ccc(C(F)(F)F)cc3)ccc2O[C@H]1CN(C)S(C)(=O)=O,inactive
13,C[C@@H]1CN([C@H](C)CO)C(=O)Cc2cc(NC(=O)Nc3ccccc3)ccc2O[C@H]1CN(C)Cc1ccc(-c2ccccc2)cc1,inactive
14,Cc1noc(C)c1NC(=O)N(C)C[C@@H]1OCCCC[C@H](C)Oc2ccc(NC(=O)Nc3ccc4c(c3)OCO4)cc2C(=O)N([C@H](C)CO)C[C@@H]1C,inactive
15,COc1ccc(C2=N[C@H](c3ccc(Cl)cc3)[C@H](c3ccc(Cl)cc3)N2C(=O)N2CCNC(=O)C2)c(OC(C)C)c1,inactive
16,COc1ccc(NC(=O)Nc2ccc3c(c2)C(=O)N([C@@H](C)CO)C[C@@H](C)[C@@H](CN(C)Cc2ccccc2)OCCCC[C@@H](C)O3)cc1,active
17,C[C@@H]1CN([C@@H](C)CO)S(=O)(=O)c2ccc(C#C[C@@H](C)O)cc2O[C@H]1CN(C)C(=O)c1ccccc1,inactive
18,Cc1noc(C)c1NC(=O)Nc1ccc2c(c1)CC(=O)N([C@H](C)CO)C[C@@H](C)[C@H](CN(C)Cc1ccc(Cl)c(Cl)c1)O2,inactive
19,C[C@@H]1CN([C@H](C)CO)C(=O)c2cc(NC(=O)Nc3ccccc3)ccc2O[C@H]1CN(C)Cc1ccc(-c2ccccc2)cc1,active
20,Cc1cc(C)n(-c2ccc(=O)n(CC(=O)N3CCN(S(=O)(=O)c4ccc(F)cc4)CC3)n2)n1,inactive
21,Cc1ccc(S(=O)(=O)N(C)C[C@@H]2OCCCC[C@H](C)Oc3ccc(NC(=O)CCC(F)(F)F)cc3C(=O)N([C@@H](C)CO)C[C@@H]2C)cc1,active

row,Structure (SMILES),cytotoxicity call
1,CCCCN(CCCC)CC[C@@H](O)c1cc2c(Cl)cc(Cl)cc2c2cc(C(F)(F)F)ccc12,inactive
2,CCCNC(=O)N[C@H]1C=C[C@@H](CC(=O)N2CCN(C)CC2)O[C@@H]1CO,inactive
3,Cc1ccc(S(=O)(=O)Nc2ccc3c(c2)CC(=O)N([C@H](C)CO)C[C@@H](C)[C@@H](CN(C)Cc2ccc(Cl)c(Cl)c2)O3)cc1,active
4,C[C@@H]1CN([C@@H](C)CO)C(=O)Cc2cc(NC(=O)Nc3cccc4ccccc34)ccc2O[C@@H]1CN(C)Cc1ccncc1,active
5,C[C@@H]1CCCCO[C@@H](CN(C)Cc2ccc(Cl)c(Cl)c2)[C@@H](C)CN([C@H](C)CO)C(=O)c2cc(NS(=O)(=O)c3cccs3)ccc2O1,inactive
6,COCC#Cc1cnc2c(c1)C(=O)N([C@H](C)CO)C[C@H](C)[C@H](CN(C)S(=O)(=O)c1ccccc1)O2,inactive
7,C[C@@H]1CN([C@@H](C)CO)C(=O)c2cc(NC(=O)Nc3ccc(C(F)(F)F)cc3)ccc2O[C@@H]1CN(C)Cc1ccc(C(=O)Nc2ccccc2N)cc1,active
8,C[C@@H]1CN([C@@H](C)CO)C(=O)Cc2cc(NC(=O)NC3CCCCC3)ccc2O[C@H]1CN(C)S(C)(=O)=O,active
9,Cc1ccc(S(=O)(=O)N(C)C[C@@H]2OCCCC[C@H](C)Oc3ccc(NC(=O)c4ccccc4)cc3C(=O)N([C@H](C)CO)C[C@@H]2C)cc1,inactive
10,COC(=O)CCc1ccc(OC)cc1O,inactive
11,Cc1ccc(S(=O)(=O)N(C)C[C@H]2OCCCC[C@@H](C)Oc3ccc(NC(=O)NC4CCCCC4)cc3C(=O)N([C@H](C)CO)C[C@H]2C)cc1,active
12,C[C@H]1CN([C@@H](C)CO)S(=O)(=O)c2ccc(-c3cccnc3)cc2O[C@@H]1CN(C)C(=O)NC1CCCCC1,inactive
13,CCCCC(O)c1ccccc1 (stereo not given),inactive
14,C[C@H](CO)N1C[C@H](C)[C@@H](CN(C)Cc2ccc(C(F)(F)F)cc2)Oc2ccc(NC(=O)Nc3ccc(F)cc3)cc2C1=O,active
15,Cc1noc(C)c1NC(=O)Nc1ccc2c(c1)C(=O)N([C@H](C)CO)C[C@H](C)[C@H](CN(C)Cc1ccc(C(=O)Nc3ccccc3N)cc1)OCCCC[C@@H](C)O2,inactive
16,O=C(C[C@@H]1C=C[C@H](NS(=O)(=O)c2ccccc2F)[C@H](CO)O1)NCCCN1CCOCC1,inactive
17,COc1ccc(-c2cnc3c(c2)C(=O)N([C@@H](C)CO)C[C@@H](C)[C@@H](CN(C)C(=O)Cc2ccccn2)O3)cc1,inactive
18,C[C@@H]1CN([C@H](C)CO)C(=O)c2cc(C#CC3(O)CCCC3)cnc2O[C@@H]1CN(C)C(=O)CN(C)C,inactive
19,C[C@H]1CN([C@@H](C)CO)C(=O)Cc2cc(NC(=O)C3CCCCC3)ccc2O[C@H]1CN(C)Cc1ccc(Oc2ccccc2)cc1,active
20,Cc1noc(C)c1NC(=O)Nc1cccc2c1O[C@H](CN(C)Cc1ccc(C(F)(F)F)cc1)[C@@H](C)CN([C@H](C)CO)C2=O,inactive
